Screening results from PubChem.
KB-3-1 cytotox – kills parental KB-3-1 adenocarcinoma cells; Potency, µM (titrated, usually from 46.1 µM), most hits filed as cytotoxic; actives 1.4% (n = 400,000); AID 1347075; KB-3-1 viability, CellTiter-Glo ATP luminescence, 72 h; note: nearly all actives have a fitted effect of over 60% in size
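Here the drug-naive KB-3-1 line serves as comparator for MDR sub-line selectivity; cells received compound titrations, 72 h at 37 °C, then CellTiter-Glo readout.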
ATXN viability – cell viability loss in ATXN counter-screen; S2 cells (HEK-293 line with an ATXN2-luciferase reporter) viability, CellTiter-Fluor protease fluorescence, 24 h; Potency, µM (titrated, usually from 56.7 µM), actives largely listed as cytotoxic; actives 0.49% (n = 400,000); note: nearly all actives have a fitted effect of over 40% in size
ATXN2 expr inh – ATXN2 expression inhibition; HEK-293 ATXN2-luciferase reporter, luminescence, 24 h; Potency, µM (series often up to 57 µM), actives largely listed as inhibitors; actives 0.72% (n = 360,000); AID 1745845; note: nearly all actives have a fitted effect of over 55% in size
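qHTS (up to 57 uM final) was run with 24 h compound exposure of reporter cells at 37 °C. Each well was multiplexed: SteadyGlo luminescence measured ATXN2-luciferase expression after a fluorogenic Gly-Phe-AFC viability readout (25 uM final).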
HT1080-NT tox – kills 2HG-producing HT-1080-NT fibrosarcoma cells; Potency, µM (top dose mostly 46.1 µM), hits mostly cytotoxic; actives 1.6% (n = 360,000); HT-1080-NT fibrosarcoma viability, CellTiter-Glo ATP luminescence, 48 h;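 note: NT is the 2HG producing partner of a matched IDH1 knockdown line; nearly all actives have a fitted effect of over 55% in size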
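750 cells/well, RPMI + 5% FBS; 2 h settle, compound pin-transfer, 48 h at 37 degrees C. CellTiter-Glo 10 min RT, luminescence. Normalized to DMSO and media-only wells.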
KB-V1 MDR tox – KB-V1 MDR subline cytotoxicity; KB-V1 MDR cells viability, CellTiter-Glo, 72 h; Potency, µM (titrated, usually from 46.1 µM), hits mostly cytotoxic; actives 3.4% (n = 400,000); AID 1347076; note: nearly all actives have a fitted effect of over 60% in size
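Readout: CellTiter-Glo luminescence, 10 min after addition. Cells: KB-V1 MDR subline, 72 h at 37 degrees C with compound. Analysis: corrected, normalized data fitted to concentration-effect curves.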
HT1080 IDH1KD tx – HT-1080 IDH1 knockdown cell toxicity (counter line); actives 2% (n = 360,000); HT-1080 IDH1 knockdown viability, ATP luminescence, 48 h; Potency, µM (highest dose often 46.1 µM), usual class: cytotoxic
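Viability of IDH1-knockdown HT-1080 fibrosarcoma cells was assessed by CellTiter-Glo after 48 h at 37 °C with titrated compound; concentration-effect curves were classified by fit quality and response size.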
A number is an active result; [ ] = another dose, or the depositor's remark. Sampled rows, rich in hits. Any-hit rate of the full collection: about 6.2%. Calls come from the whole dose curve; as a rule, active = well fitted curve in the direction sought with a large enough effect; inconclusive = small, poorly fitted or top-dose-only effect, or another doubt; inactive = no such curve, though single readings can be large; an effect the other way counts as inactive or inconclusive.

Screening COc1ccc(Cl)cc1NC(=O)c1cccc([N+](=O)[O-])c1O returned KB-3-1 cytotox 12µM, ATXN viability inconclusive, ATXN2 expr inh inconclusive, HT1080-NT tox inconclusive, KB-V1 MDR tox 21µM and HT1080 IDH1KD tx inconclusive.
For Cc1cnn(CCC(=O)NNC(=S)NCC(C)C)c1 the results were KB-3-1 cytotox inactive, ATXN viability inactive, ATXN2 expr inh inactive, HT1080-NT tox inactive, KB-V1 MDR tox inactive and HT1080 IDH1KD tx inactive.
Cc1ncc(CO)c2c1Oc1nc(-c3ccccc3)nc(SCC(=O)N3CCOCC3)c1C2 was read as KB-3-1 cytotox inactive, ATXN viability inactive, ATXN2 expr inh inactive, HT1080-NT tox inactive, KB-V1 MDR tox inactive and HT1080 IDH1KD tx inactive.
O=c1c(Br)ccc(Br)cc1Br was read as KB-3-1 cytotox 6.51µM, ATXN viability 7.52µM, ATXN2 expr inh 5.97µM, HT1080-NT tox 3.66µM, KB-V1 MDR tox inactive and HT1080 IDH1KD tx 5.17µM.
`COc1ccc2c(=O)c(-c3ccccc3C)c(C)oc2c1` gave KB-3-1 cytotox inactive, ATXN viability inactive, ATXN2 expr inh inactive, HT1080-NT tox inactive, KB-V1 MDR tox inactive and HT1080 IDH1KD tx inactive.
Cc1ccc2c(c1)cc1c(=O)n(Cc3cccc(Cl)c3)nc(C)n12 was read as KB-3-1 cytotox inactive, ATXN viability inactive, ATXN2 expr inh inactive and KB-V1 MDR tox inconclusive.
Screening Cc1ccc(/C=N/NC(=O)c2ccc3c(c2)OCCO3)s1 returned KB-3-1 cytotox 20.6µM, ATXN viability inconclusive, ATXN2 expr inh inactive, HT1080-NT tox inconclusive, KB-V1 MDR tox inconclusive and HT1080 IDH1KD tx 13µM.
Screening CCCCC[C@H](C)N1C[C@@H](COCc2ccccc2)Oc2cc(N3CCC[C@@H]3COC)ccc2S1(=O)=O returned KB-3-1 cytotox inactive, ATXN viability inactive, ATXN2 expr inh inactive, HT1080-NT tox inactive, KB-V1 MDR tox inconclusive and HT1080 IDH1KD tx inactive.
For CCOC(=O)[C@]12CCCC=C1N(Cc1ccccc1)C(=O)[C@H](CC(=O)NCc1cccc(C(F)(F)F)c1)C2 the results were KB-3-1 cytotox inactive, HT1080-NT tox 29µM, KB-V1 MDR tox inconclusive and HT1080 IDH1KD tx inconclusive.
CCOC(=O)c1c(C)c(C(=O)NCc2cccs2)c(C)n1CC was read as KB-3-1 cytotox inactive, ATXN viability inactive, ATXN2 expr inh inactive, HT1080-NT tox inconclusive, KB-V1 MDR tox 15µM and HT1080 IDH1KD tx inactive.
For COc1ccc(C(O)Cn2ccsc2=NC(C)=O)cc1 (stereo unspecified) the results were KB-3-1 cytotox inconclusive, ATXN viability inactive, ATXN2 expr inh inactive, HT1080-NT tox inconclusive, KB-V1 MDR tox inconclusive and HT1080 IDH1KD tx 11.6µM.
For CCOc1ccc(-c2nc3c(c(SCC(=O)N4CCCCC4)n2)Cc2cc(C)ccc2O3)cc1 the results were KB-3-1 cytotox inactive, ATXN viability inactive, ATXN2 expr inh inactive and KB-V1 MDR tox inconclusive.
Screening Cc1cccc(NC(=O)c2ccccc2NC(=O)C2CCCCC2)c1C returned KB-3-1 cytotox inactive, ATXN viability inactive, ATXN2 expr inh inactive, HT1080-NT tox inactive, KB-V1 MDR tox 18.4µM and HT1080 IDH1KD tx inactive.
`Cc1cc(SCC(=O)c2cccs2)nc2c(C)cccc12` gave KB-3-1 cytotox inactive, ATXN viability inactive, ATXN2 expr inh inactive, HT1080-NT tox inactive, KB-V1 MDR tox inconclusive and HT1080 IDH1KD tx inactive.
Screening CC(C)(C)n1nnnc1C(c1cccnc1)N(Cc1ccccc1)Cc1ccco1 (stereo unspecified) returned KB-3-1 cytotox inactive, ATXN viability inactive, ATXN2 expr inh inactive, HT1080-NT tox inactive, KB-V1 MDR tox inconclusive and HT1080 IDH1KD tx inactive.
`Cc1ccc(-n2cc(CNCCc3ncc(C)[nH]3)c(-c3ccc(F)cc3)n2)cc1` gave KB-3-1 cytotox inconclusive, ATXN viability inconclusive, ATXN2 expr inh 25.1µM, HT1080-NT tox 16.4µM, KB-V1 MDR tox inconclusive and HT1080 IDH1KD tx 20.6µM.
For O=C(CNC(=O)c1ccco1)N=Nc1c(O)n(CCc2ccccc2)c2ccccc12 the results were KB-3-1 cytotox 1.3µM, ATXN viability inconclusive, HT1080-NT tox 4.1µM, KB-V1 MDR tox 3.7µM and HT1080 IDH1KD tx 1.8µM.
COCCN(C(=O)CCC(=O)Nc1cc(C)on1)C(C(=O)NC1CCCC1)c1ccccc1C (stereo unspecified) was read as KB-3-1 cytotox inactive, ATXN viability inactive, ATXN2 expr inh inactive[11.3 µM], HT1080-NT tox inactive, KB-V1 MDR tox inactive and HT1080 IDH1KD tx inactive.
For COc1ccc(-c2nnc(C3CCN(C(=O)c4ccccc4F)CC3)o2)cc1 the results were KB-3-1 cytotox inactive, ATXN viability 3.16µM, ATXN2 expr inh 3.16µM and KB-V1 MDR tox inactive.
For CN(C)CC1CCCCC1C1(O)c2ccccc2CSc2sccc21 (stereo unspecified) the results were KB-3-1 cytotox inactive, ATXN viability inactive, ATXN2 expr inh inactive, HT1080-NT tox 18µM, KB-V1 MDR tox inactive and HT1080 IDH1KD tx 18µM.
For CCN1CCCC1CN(Cc1cc2ccc(C)cc2[nH]c1=O)C(=S)Nc1ccccc1OC (stereo unspecified) the results were KB-3-1 cytotox inconclusive, ATXN viability inactive, ATXN2 expr inh inactive, HT1080-NT tox inconclusive, KB-V1 MDR tox inactive and HT1080 IDH1KD tx inconclusive.
For Cn1nnnc1Sc1ncnc2scc(-c3ccccc3)c12 the results were KB-3-1 cytotox inconclusive, ATXN viability inconclusive, ATXN2 expr inh inconclusive, HT1080-NT tox inactive, KB-V1 MDR tox inconclusive and HT1080 IDH1KD tx inactive.
Screening CN1CCN(C2CN(C3CCCC3)S(=O)(=O)C2)CC1 (stereo unspecified) returned KB-3-1 cytotox inactive, ATXN viability inactive, ATXN2 expr inh inactive, HT1080-NT tox inactive, KB-V1 MDR tox inactive and HT1080 IDH1KD tx inactive.
Cc1ccc(S(=O)(=O)Nc2ccc(Nc3nccn4c(-c5ccccc5Oc5ccccc5)cnc34)cc2)cc1 was read as KB-3-1 cytotox inactive, ATXN viability inactive, ATXN2 expr inh inactive, HT1080-NT tox inactive, KB-V1 MDR tox inactive and HT1080 IDH1KD tx inactive.
CCc1ccc(/C=C(\C)C(=O)c2c(C)cc(C)[nH]c2=O)cc1 was read as KB-3-1 cytotox inactive, ATXN viability inactive, HT1080-NT tox inactive, KB-V1 MDR tox inactive and HT1080 IDH1KD tx inactive.
For O=S(=O)(/N=C/c1ccccc1O)c1cccs1 the results were KB-3-1 cytotox inconclusive, ATXN viability inactive, ATXN2 expr inh inactive, HT1080-NT tox inactive, KB-V1 MDR tox inactive and HT1080 IDH1KD tx inactive.
For FC(F)(F)c1cccc(NC(=S)NCCN2CCOCC2)c1 the results were KB-3-1 cytotox inactive, ATXN viability inactive, ATXN2 expr inh inactive, HT1080-NT tox inactive, KB-V1 MDR tox inactive and HT1080 IDH1KD tx inactive.
`CCOc1ccc(C2=Nn3c(nnc3-c3ccccc3OC)SC2)cc1` gave KB-3-1 cytotox 0.012µM, ATXN viability inactive, ATXN2 expr inh inactive, HT1080-NT tox 0.21µM, KB-V1 MDR tox inconclusive and HT1080 IDH1KD tx 0.01µM.
For CCOC(=O)c1sc2ncnc(NCC(c3cccs3)N(C)C)c2c1C (stereo unspecified) the results were KB-3-1 cytotox inactive, ATXN viability inactive, ATXN2 expr inh inactive, HT1080-NT tox inactive, KB-V1 MDR tox 20.6µM and HT1080 IDH1KD tx inactive.
For COC(=O)CSC1=C(C#N)C(c2cccc(F)c2)CC(=O)N1 (stereo unspecified) the results were KB-3-1 cytotox 16.4µM, ATXN viability inactive, ATXN2 expr inh inactive, HT1080-NT tox 14.6µM, KB-V1 MDR tox inconclusive and HT1080 IDH1KD tx inconclusive.
